# Screening results (PubChem)
# VP16 counter: inhibits Gal4-VP16 luciferase reporter, ROR gamma counter-screen. Drosophila S2 Gal4-VP16 UAS-luciferase, luminescence, 20 h. Potency, µM (top dose mostly 53.6 µM), for inactives: at the highest dose activity, negative = inhibition, actives largely listed as inhibitors. actives 3.5% (n = 310,000);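 note: Gal4-VP16 expression switched on by copper sulfate through the metallothionein promoter; potency is the fitted concentration of half-maximal effect; nearly all actives have a fitted effect of over 50% in size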
# RORgamma inh: inhibitors of mouse ROR gamma transcriptional activity; Drosophila S2 Gal4-RORgamma UAS-luciferase reporter, 20 h; Potency, µM (titrated, usually from 53.6 µM), for inactives: top-dose activity change, negative = inhibition, hits mostly inhibitors; actives 5.4% (n = 310,000); note: potency is the fitted concentration of half-maximal effect; nearly all actives have a fitted effect of over 60% in size
#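 Luminescence from a UAS-regulated Photinus luciferase reporter in stably transfected Drosophila Schneider cells is measured; decreased signal marks ROR gamma inhibition. Fusion expression is induced by 700 uM copper sulfate for 20 hr.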
# GALK inhibitor: inhibitors of human galactokinase. Purified GALK, Kinase-Glo residual ATP luminescence. Potency, µM (top dose mostly 57.5 µM), for the others: at the highest dose activity change, negative = inhibition, actives largely listed as inhibitors. actives 0.007% (n = 270,000). P51570. AID 1868; note: potency is the fitted concentration of half-maximal effect
# Target sequence (P51570 whole entry, looked up): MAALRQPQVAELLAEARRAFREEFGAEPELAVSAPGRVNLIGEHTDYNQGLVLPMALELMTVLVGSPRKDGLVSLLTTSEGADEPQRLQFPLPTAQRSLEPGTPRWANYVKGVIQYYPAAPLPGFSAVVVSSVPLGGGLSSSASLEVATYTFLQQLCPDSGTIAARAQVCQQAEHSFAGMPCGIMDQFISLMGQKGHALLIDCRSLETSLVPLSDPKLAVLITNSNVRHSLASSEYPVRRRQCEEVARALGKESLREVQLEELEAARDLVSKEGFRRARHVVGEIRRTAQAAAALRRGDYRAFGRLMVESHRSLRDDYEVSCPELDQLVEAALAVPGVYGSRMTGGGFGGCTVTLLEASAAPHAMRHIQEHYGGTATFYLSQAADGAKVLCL
#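 Kinase-Glo Plus luminescence measured ATP left after a 1 h room-temperature reaction. The reaction used 5 nM GALK, 100 uM galactose and 35 uM ATP at pH 8.0 (20 mM HEPES, 5 mM MgCl2, 60 mM NaCl, 1 mM DTT, 0.01% BSA).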
# TrxR1 substrate: substrates of rat thioredoxin reductase 1 | Potency, µM (doses to about 114 µM), inactives show at the top dose activity change, negative = substrate turnover | purified TrxR1 substrate turnover, NADPH consumption readout | actives 0.01% (n = 390,000) | O89049; note: potency is the fitted concentration of half-maximal effect; nearly all actives have a fitted effect of over 50% in size
#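 Rat TrxR1, dispensed at 90 nM, was prereduced with 400 uM NADPH (final) for 5 min at ~22 deg C, then incubated with compound 15 min before 400 uM selenite. A first-read NADPH fluorescence drop versus no-compound background flagged substrates.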
# FBPA coupling cs: coupling enzyme interference in Giardia aldolase counter-screen. activity change, negative = inhibition, % at 58.2 µM, hits read low. actives 0.67% (n = 290,000). coupling enzyme system counterscreen, AmpLite Red fluorescence; in the data active = activity change below about -30%
#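 Fluorescence at 525 nm excitation and 598 nm emission measured inhibition of the coupled detection system without aldolase. Compounds (at 57.5 uM final) were preincubated 10 min at room temperature with coupling enzyme reagent before a 20 min substrate/AmpLite Red step.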
# TrxR1 inh: rat TrxR1 inhibition. actives 1% (n = 390,000). AID 588453. Potency, µM (series often up to 114 µM), without a hit: top-dose activity change, negative = inhibition, most hits filed as inhibitors. recombinant rTrxR1, NADPH fluorescence consumption, selenite substrate; note: potency is the fitted concentration of half-maximal effect; nearly all actives have a fitted effect of over 65% in size
#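 Rat TrxR1 (90 nM in the dispensed reagent) was pre-reduced with 400 uM NADPH for 5 min at room temperature, then incubated with compound for 15 min. After 400 uM selenite was added, NADPH fluorescence (Ex 340/Em 450 nm) was followed for 8 min.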
# * marks the source's active call; other numbers are inactive results; ? = inconclusive; nt = not tested or not shown; ! = not confirmed by another sample; [ ] = another dose, or the depositor's remark. In the library only some 5.9% were active in any assay of this set; here they are far more common. Unless noted, calls come from the whole dose curve; as a rule, active = well fitted curve in the direction sought with a large enough effect; inconclusive = small, poorly fitted or top-dose-only effect, or another doubt; inactive = no such curve, though single readings can be large; an effect the other way counts as inactive or inconclusive. % is set by controls: 0 for no effect and ±100 for the full control effect.
SMILES,VP16 counter,RORgamma inh,GALK inhibitor,TrxR1 substrate,FBPA coupling cs,TrxR1 inh
CC(=O)c1c(C)[nH]c(C(=O)Nc2cc(C)cc(C)c2)c1C,4%,?,2%,-13%,-1,-12%
Clc1ncc(C#Cc2ccccc2)c2ncncc12,nt,nt,nt,35%,nt,18µM*
CCCCCC/C(=N/O)c1ccccn1,16µM*,5µM*,-1%,1%,2,9%
c1csc(CNc2ccc3c(c2)OCCO3)c1,-19%,?,0%,-9%,-31*,?
O=C(CCn1cnc(-c2ccccc2)c1-c1ccccc1)N/N=C/c1ccccc1O,2.8µM*,?,0%,5%,1,9%
CC(C)(C)c1cc(CCC(=O)N2CCC2)cc(C(C)(C)C)c1O,-97%,13µM*,1%,10%,nt,12%
COCCNC(=S)NN=C1CCC(c2ccccc2)CC1 (stereo unspecified),1%,-1%,8%,4%,4,-15%
Cn1c(/C=C/c2ccc([N+](=O)[O-])o2)nc2ccccc2c1=O,6.3µM*,6.3µM*,-6%,-12%,nt,10µM*
Cc1nc2ccccc2n1Cc1ccccc1,?,1%[1.91 µM],3%,7%,0,19%
CC1=C(C(=O)N(C)C)C(c2cccc(Cl)c2)NC(=O)N1 (stereo unspecified),-2%,11µM*,2%,1%,1,-22%
CCC(=O)N(C1=C(NC)C(=O)c2ccccc2C1=O)C(C)C,-13%,?,0%,-1%,-41*,29%
CC1=CN2C(=N)/C(=C/c3ccc(C)o3)C(=O)N=C2S1,10µM*,1.4µM*,-2%,5%,0,23%
O=C(CC(Nc1ccc(F)cc1)C(=O)O)c1ccccc1 (stereo unspecified),?,?,-1%,-1%,-3,14µM*
COc1ccc(Cl)cc1NC(=O)CCCS(=O)(=O)c1nc(-c2ccc(OC)c(OC)c2)cc(C(F)(F)F)n1,nt,nt,nt,36%,nt,22%
COC(=O)Oc1ccc(/C=N/NS(=O)(=O)c2ccccc2)cc1OC,-18%,?,1%,-5%,-3,-4%
CCOc1ccc(Nc2cc(C)nc(-n3nc(C)cc3C)n2)cc1,0.89µM*,0.16µM*,0%,-12%,1,-11%
CN(Cc1ccc(Cl)s1)C(=O)CCl,-76%,10µM*,-2%,11%[57.1 µM],-4,?
Cc1ccc2nc(-c3ccc(NS(C)(=O)=O)cc3)cc(-c3ccccc3)c2c1,22µM*,?,2%,23%,-5,26%
CCOC(=O)C1Nc2ccc(C(F)(F)F)cc2C2c3ccccc3CC12 (stereo unspecified),nt,nt,nt,-8%[57.1 µM],nt,8%[57.1 µM]
COc1cc(CNn2cn[nH]c2=S)cc(Br)c1OCc1ccccc1F,-28%,3.2µM*,2%,3%,0,-3%
CC(=O)Nc1ccc(NC(=O)C(C)OC(=O)c2ccc(S(=O)(=O)N3CCCCCC3)cc2)cc1 (stereo unspecified),nt,nt,nt,-10%,nt,1%
Cc1cccc(/C(N)=N/OC(=O)c2ccc(Br)o2)c1,?,13µM*,0%,-7%,0,-9%
COc1cccc(/C=N/NC(=O)CNC(=O)C(c2ccccc2)c2ccccc2)c1O,?,1.8µM*,1%,4%,-6,12%
CCCNC(=O)c1cc(S(=O)(=O)N2CCc3ccccc32)cn1C,14µM*,?,nt,-4%[57.1 µM],0,10%[57.1 µM]
CN1CCN(c2oc(-c3ccccc3Cl)nc2S(=O)(=O)c2ccccc2)CC1,14%,-20%,-2%,-1%,nt,9%
SMILES,VP16 counter,RORgamma inh,GALK inhibitor,TrxR1 substrate,FBPA coupling cs,TrxR1 inh
O=C(NC(=S)Nc1ccc(Cl)cc1)c1cncc(Br)c1,nt,nt,nt,7%,nt,11%
CCOc1ccc2nc(NC(=O)CSc3nc4ccccc4c(=O)n3Cc3ccco3)sc2c1,17%,10%,-1%,-6%,0,-12%
CCS(=O)(=O)c1ccc(O)c(NC(=O)c2cc(OC)c(OC)c(OC)c2)c1,0%,-10%,0%,6%[57.1 µM],3,7%[57.1 µM]
COc1cc(-c2nnc(SCC(=O)Nc3cc(C)on3)n2C)cc(OC)c1O,-8%,7%,5%,3%[57.1 µM],0,-4%[57.1 µM]
Cc1cc(-c2n[nH]c(=S)n2Cc2ccco2)nn1C,-26%,?,0%,0%,4,?
C=CCNC(=S)NN=C1CCC(c2ccccc2)CC1 (stereo unspecified),20µM*,13µM*,2%,-5%,3,-17%
Clc1ccc(-c2cccs2)nn1,-7%,23%,0%,3%,1,10%
O=C(NCCCN1CCOCC1)c1cn(-c2ccccc2)nc1-c1ccc(Br)cc1,nt,nt,nt,-1%,nt,4%
C/C(=N\NC(=O)c1ccc(-c2ccccc2)cc1)C1C(=O)c2ccccc2C1=O,12%,?,0%,-7%,1,9%
S=C(NCCSCc1ccc(Cl)cc1Cl)Nc1ccccc1,4µM*,3.2µM*,0%,-9%,2,-18%
COc1ccc(C(=O)NC(=S)Nc2cccc3nc(C)ccc23)cc1OC,0%,?,3%,-1%,1,-6%
CCCN(CCC)CCNC(=O)c1cc2c(=O)n(C)c3ccccc3c2n1C,-1%,-19%,0%,9%[57.1 µM],-4,-46%
CN1N=C(C(F)(F)F)CC1=O,1%,2%,1%,2%[57.1 µM],0,15%[57.1 µM]
COc1ccc(-c2nc(-c3ccccn3)no2)cc1,0.32µM*,0.56µM*,24%,5%,0,10%
O=C(Nc1nc2ccccc2[nH]1)c1ccccc1O,6.3µM*,13µM*,5%,98%,1,41%
CC(=O)Cc1nsc(NC(=O)c2cn(-c3ccccc3)nc2-c2ccc(Br)cc2)n1,14µM*,?,0%,-10%,1,-14%
Cc1c(-c2nsc(NC(=O)c3cccs3)n2)nnn1-c1ccc(Br)cc1,nt,nt,nt,11%[57.1 µM],nt,32%[57.1 µM]
COc1cc([N+](=O)[O-])ccc1NC(=O)Nc1ccc(C(=O)N2CCCC2)cc1,-10%,-1%,0%,-1%,nt,-4%
Nc1ccc(/C=C/C(=O)c2ccco2)cc1,?,?,1%,-14%,0,4%[57.1 µM]
O=C(O)CCNS(=O)(=O)c1ccccc1Br,0%,-17%,0%,4%,0,31%
CC(=O)c1cccc(NC(=O)CC2S/C(=N/N=C/c3cccs3)NC2=O)c1 (stereo unspecified),-3%,?,-2%,1%,2,21%
